In PubChem BioAssay (EPA / NIEHS):
Values joined by “and” are separate entries in the source; they are usually repeats but may differ in a detail not shown here. Equal values may be shown once. Active and inactive are the calls of the source. The calls were made as follows: active = hit-call score of the fitted dose curve at least 0.9, where 1 is the maximum; inactive = score below 0.9.

Assays:
[1] = read-out: Matrix Metallopeptidase 1 (MMP1), MMP1 (gene 4312); experiment: BSK_hDFCGF_MMP1: BioMAP Diversity Plus: hDFCGF Assay for Matrix Metallopeptidase 1 (MMP1) Biomarker Activity (AID 2283064); conditions: primary human foreskin fibroblasts; actives raise or lower the signal
Procedure, shortened: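 ELISA read-out of MMP1 from human foreskin fibroblasts (primary skin cells), 24 h post-dose. Gain or loss of signal was fitted bidirectionally versus DMSO negative control; cytotoxicity was checked by SRB in parallel cultures.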

[2] = read-out: Vascular cell adhesion molecule 1 (VCAM1), VCAM1 (gene 7412); experiment: BSK_hDFCGF_VCAM1: BioMAP Diversity Plus: hDFCGF Assay for Vascular cell adhesion molecule 1 (VCAM1) Biomarker Activity (AID 2283065); conditions: primary human foreskin fibroblasts; actives raise or lower the signal;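 as to AC50: VCAM-1 protein level quantified by ELISA after 24 h chemical exposure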
Procedure, shortened: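 Human foreskin fibroblast primary cells dosed with chemical, VCAM-1 measured by ELISA at 24 h. Bidirectional curve fitting relative to DMSO as negative control/baseline.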

[3] = read-out: Intercellular Adhesion Molecule 1 (ICAM1), ICAM1 (gene 3383); experiment: BSK_KF3CT_ICAM1: BioMAP Diversity Plus: KF3CT Assay for Intercellular Adhesion Molecule 1 (ICAM1) Biomarker Activity (AID 2283067); conditions: primary human keratinocytes with fibroblasts; actives raise or lower the signal
Procedure, shortened: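 Human keratinocyte–foreskin fibroblast co-culture was treated for 24 h. Cell-surface ICAM-1 was quantified by ELISA, fitted bidirectionally relative to DMSO. Cytotoxicity was checked in parallel cultures by SRB total-protein staining.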

[4] = read-out: Interferon-gamma inducible Protein 10 (IP10), CXCL10 (gene 3627); experiment: BSK_KF3CT_IP10: BioMAP Diversity Plus: KF3CT Assay for Interferon-gamma inducible Protein 10 (IP10) Biomarker Activity (AID 2283068); conditions: primary human keratinocytes with fibroblasts; actives raise or lower the signal
Procedure, shortened: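 Signal is secreted/surface IP-10 by ELISA in a human primary skin co-culture of keratinocytes and foreskin fibroblasts, taken 24 h post-dosing; DMSO served as negative control.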

[5] = BSK_KF3CT_SRB: Viability Assessment in the BioMAP Diversity Plus: KF3CT Assay (AID 2283069); conditions: primary human keratinocytes with fibroblasts
Procedure, shortened: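 SRB read-out at 560 nm (0.1% stain, TCA-fixed cells) gauges overt cytotoxicity in a human skin keratinocyte–fibroblast co-culture 24 h post-dosing. Signal change was fitted bidirectionally relative to DMSO control.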

[6] = read-out: Interleukin-1 alpha (IL1a), IL1A (gene 3552); experiment: BSK_KF3CT_IL1a: BioMAP Diversity Plus: KF3CT Assay for Interleukin-1 alpha (IL1a) Biomarker Activity (AID 2283070); conditions: primary human keratinocytes with fibroblasts; actives raise or lower the signal
Procedure, shortened: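 Primary skin co-culture (keratinocytes, foreskin fibroblasts), 24 h exposure; ELISA for IL-1a; bidirectional curve fit vs DMSO.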

[7] = read-out: TIMP metallopeptidase inhibitor 2 (TIMP2), TIMP2 (gene 7077); experiment: BSK_KF3CT_TIMP2: BioMAP Diversity Plus: KF3CT Assay for TIMP metallopeptidase inhibitor 2 (TIMP2) Biomarker Activity (AID 2283071); conditions: primary human keratinocytes with fibroblasts; actives raise or lower the signal
Procedure, shortened: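 TIMP-2 measured by ELISA at 24 h in human keratinocyte/fibroblast primary co-cultures exposed to chemicals. Both increases and decreases were fitted against DMSO. Parallel cultures were stained with SRB for total protein as an overt-cytotoxicity check.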

[8] = read-out: Transforming growth factor beta 1 (TGFb1), TGFB1 (gene 7040); experiment: BSK_KF3CT_TGFb1: BioMAP Diversity Plus: KF3CT Assay for Transforming growth factor beta 1 (TGFb1) Biomarker Activity (AID 2283072); conditions: primary human keratinocytes with fibroblasts; actives raise or lower the signal
Procedure, shortened: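 ELISA quantifies TGF-b1 at 24 h post-dose in a primary human skin co-culture of keratinocytes and fibroblasts, with gain or loss judged against DMSO. Parallel SRB total-protein staining flags overt cytotoxicity.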

[9] = read-out: C-C motif chemokine 2 (Homo sapiens) (UniProt P13500); experiment: BSK_KF3CT_MCP1: BioMAP Diversity Plus: KF3CT Assay for Monocyte Chemoattractant Protein 1 (MCP1/CCL2) Biomarker Activity (AID 2283073); conditions: primary human keratinocytes with fibroblasts; actives raise or lower the signal
Procedure, shortened: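 Human keratinocyte–foreskin fibroblast co-culture; MCP-1 measured by ELISA 24 h after dosing. Bidirectional fit vs DMSO; cytotoxicity tracked by SRB total protein in parallel cultures.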

[10] = read-out: Matrix Metallopeptidase 9 (MMP9), MMP9 (gene 4318); experiment: BSK_KF3CT_MMP9: BioMAP Diversity Plus: KF3CT Assay for Matrix Metallopeptidase 9 (MMP9) Biomarker Activity (AID 2283074); conditions: primary human keratinocytes with fibroblasts; actives raise or lower the signal;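 as to AC50: MMP9 protein level quantified by ELISA in the co-culture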
Procedure, shortened: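 ELISA read-out of MMP-9 at 24 h post-dosing in a co-culture of human skin keratinocytes and foreskin fibroblasts. Gain or loss of signal was fitted in both directions against DMSO.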

[11] = read-out: urokinase plasminogen activator (uPA), PLAU (gene 5328); experiment: BSK_KF3CT_uPA: BioMAP Diversity Plus: KF3CT Assay for urokinase plasminogen activator (uPA) Biomarker Activity (AID 2283075); conditions: primary human keratinocytes with fibroblasts; actives raise or lower the signal
Procedure, shortened: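 Skin co-culture (keratinocytes + foreskin fibroblasts), human primary; 24 h post-dose; uPA by ELISA; gain/loss fit vs DMSO baseline.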

CD40, CD40 (gene 958) = experiment: BSK_LPS_CD40: BioMAP Diversity Plus: LPS Assay for CD40 Biomarker Activity (AID 2283076); conditions: primary human HUVEC with PBMC; actives raise or lower the signal
Procedure, shortened: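 HUVEC plus PBMC co-culture stimulated with LPS; CD40 quantified by ELISA 24 h after compound dosing. Fitting was bidirectional relative to DMSO. SRB staining of parallel cultures flagged overt cytotoxicity.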

[12] = read-out: E-selectin (Homo sapiens) (UniProt P16581); experiment: BSK_LPS_Eselectin: BioMAP Diversity Plus: LPS Assay for Eselectin Biomarker Activity (AID 2283077); conditions: primary human HUVEC with PBMC; actives raise or lower the signal
Procedure, shortened: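 Human umbilical vein endothelial cells co-cultured with PBMC under LPS stimulation; cell-surface E-selectin measured by ELISA 24 h after dosing. Change in either direction versus DMSO, with SRB total-protein staining in parallel cultures for cytotoxicity.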

[13] = read-out: Interleukin-8 (IL8), CXCL8 (gene 3576); experiment: BSK_LPS_IL8: BioMAP Diversity Plus: LPS Assay for Interleukin-8 (IL8) Biomarker Activity (AID 2283078); conditions: primary human HUVEC with PBMC; actives raise or lower the signal
Procedure, shortened: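 Human umbilical vein endothelial cells co-cultured with PBMC, LPS-stimulated, exposed to compound for 24 h. IL-8 quantified by ELISA; fitted in both directions against DMSO, with SRB total-protein staining of parallel cultures for cytotoxicity.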

[14] = BSK_LPS_SRB: Viability Assessment in the BioMAP Diversity Plus: LPS Assay (AID 2283079); conditions: primary human HUVEC with PBMC;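 also: total protein by sulforhodamine B absorbance as a cytotoxicity measure; measured one day after compound addition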
Procedure, shortened: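 Co-culture of human umbilical vein endothelial cells and PBMC, read 24 h after dosing. Total protein by 0.1% SRB staining after 10% TCA fixation, absorbance at 560 nm; bidirectional fit against DMSO.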

[15] = read-out: Monocyte Chemoattractant Protein-1 (MCP1), CCL2 (gene 6347); experiment: BSK_LPS_MCP1: BioMAP Diversity Plus: LPS Assay for Monocyte Chemoattractant Protein-1 (MCP1) Biomarker Activity (AID 2283081); conditions: primary human HUVEC with PBMC; actives raise or lower the signal;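 as to AC50: secreted MCP-1 protein quantified by ELISA in culture supernatant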
Procedure, shortened: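 Human umbilical vein endothelial cells co-cultured with PBMC, LPS-stimulated; secreted MCP-1 measured by ELISA 24 h after compound addition. Bidirectional curve fitting against DMSO baseline; SRB total-protein staining in parallel cultures for cytotoxicity.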

[16] = BSK_LPS_PGE2: BioMAP Diversity Plus: LPS Assay for Prostaglandin E2 (PGE2) Biomarker Activity (AID 2283082); conditions: primary human HUVEC with PBMC; actives raise or lower the signal
Procedure, shortened: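 PGE2 release measured by ELISA in an LPS-activated co-culture of human umbilical vein endothelial cells and peripheral blood mononuclear cells, read at 24 h post-dosing. DMSO served as baseline for bidirectional curve fitting.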

[17] = read-out: Macrophage colony-stimulating factor (MCSF), CSF1 (gene 1435); experiment: BSK_LPS_MCSF: BioMAP Diversity Plus: LPS Assay for Macrophage colony-stimulating factor (MCSF) Biomarker Activity (AID 2283083); conditions: primary human HUVEC with PBMC; actives raise or lower the signal
Procedure, shortened: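 HUVEC–PBMC co-culture, M-CSF measured by ELISA 24 h after chemical dosing. Fitted in both directions relative to DMSO as negative control; overt cytotoxicity assessed by SRB total-protein staining in parallel cultures.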

[18] = read-out: Interleukin-1 alpha (IL1a), IL1A (gene 3552); experiment: BSK_LPS_IL1a: BioMAP Diversity Plus: LPS Assay for Interleukin-1 alpha (IL1a) Biomarker Activity (AID 2283080); conditions: primary human HUVEC with PBMC; actives raise or lower the signal
Procedure, shortened: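 Human umbilical vein endothelial cells co-cultured with PBMC and stimulated with LPS; IL-1a measured by ELISA 24 h after dosing. Bidirectional fitting against DMSO; cytotoxicity checked by SRB staining in parallel cultures.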

[19] = read-out: Plasminogen activator inhibitor-1 (PAI1), SERPINE1 (gene 5054); experiment: BSK_hDFCGF_PAI1: BioMAP Diversity Plus: hDFCGF Assay for Plasminogen activator inhibitor-1 (PAI1) Biomarker Activity (AID 2283066); conditions: primary human foreskin fibroblasts; actives raise or lower the signal
Procedure, shortened: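 PAI-1 levels in human dermal foreskin fibroblasts were quantified by ELISA 24 h after dosing, with gain or loss analysed against DMSO. Overt cytotoxicity was checked by sulforhodamine B total-protein staining in parallel cultures.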

Measured: AC50

Chain of E-selectin (Homo sapiens) (P16581 whole entry, looked up): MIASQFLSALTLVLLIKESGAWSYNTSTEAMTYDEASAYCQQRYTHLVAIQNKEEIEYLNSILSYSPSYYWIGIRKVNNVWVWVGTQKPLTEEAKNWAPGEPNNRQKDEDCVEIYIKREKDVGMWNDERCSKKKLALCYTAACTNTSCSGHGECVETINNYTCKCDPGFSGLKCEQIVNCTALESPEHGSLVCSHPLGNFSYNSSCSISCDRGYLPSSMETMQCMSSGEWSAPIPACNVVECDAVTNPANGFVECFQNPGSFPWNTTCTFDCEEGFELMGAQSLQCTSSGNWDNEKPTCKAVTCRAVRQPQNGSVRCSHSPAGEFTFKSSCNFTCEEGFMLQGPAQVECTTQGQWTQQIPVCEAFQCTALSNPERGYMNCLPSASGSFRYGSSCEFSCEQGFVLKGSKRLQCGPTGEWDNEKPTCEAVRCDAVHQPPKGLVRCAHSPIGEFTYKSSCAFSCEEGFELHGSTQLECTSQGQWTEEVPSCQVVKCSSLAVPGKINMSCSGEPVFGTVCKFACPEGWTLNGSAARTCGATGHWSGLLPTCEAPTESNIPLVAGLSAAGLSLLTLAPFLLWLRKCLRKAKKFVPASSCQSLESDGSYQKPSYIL

CCOc1ccc(C(C)(C)COCc2cccc(Oc3ccccc3)c2)cc1
not listed: [18] | [19]
inactive: all other assays above

CCOC(=O)c1ccccc1C(=O)OCC
not listed: [3] | [19]
inactive: all other assays above

CC(Cl)CN(C)C (stereo not drawn)
active: [10] 0.0889 µM
not listed: [2] | [3]
inactive: all other assays above

Nc1ccc(Cl)cc1
not listed: [3] | [19]
inactive: all other assays above

COCCOCCO
active: [7] 0.148 µM | [9] 0.254 µM | [15] 27.5 µM
not listed: [5] | [19]
inactive: all other assays above

CCOP(=S)(OCC)SCSc1ccc(Cl)cc1
active: [2] 3.97 µM | [6] 3.12 µM | [7] 0.533 µM | [8] 0.0592 µM | [10] 0.324 µM | [11] 0.0705 µM | CD40, CD40 (gene 958) 20 µM | [18] 5.31 µM | [17] 18.7 µM
inactive: [1] | [3] | [4] | [9] | [12] | [13] | [14] | [15] | [16]

COC(=O)C(F)(F)C(F)(F)OC(F)(C(F)(F)F)C(F)(F)OC(F)=C(F)F (stereo not drawn)
active: [2] 2.13 µM and 2.85 µM
not listed: [8] | [19]
inactive: all other assays above

Nc1cc2c3c(c1)C(c1ccccc1)=N[C@@H](NC(=O)c1cccnc1)C(=O)N3CC2
not listed: [3] | [19]
inactive: all other assays above

ClC(Cl)(Cl)c1ccccc1
not listed: [5] | [19]
inactive: all other assays above

O=C(O)C=CC(F)(C(F)(F)F)C(F)(F)F
not listed: [3] | [5] | [8] | [19]
inactive: all other assays above

COP(N)(=S)OC
not listed: [5] | [19]
inactive: all other assays above

Nc1ccc2ccccc2c1
not listed: [3] | [5] | [19]
inactive: all other assays above

O=S1(=O)OCC2C(CO1)C1(Cl)C(Cl)=C(Cl)C2(Cl)C1(Cl)Cl (stereo not drawn)
active: [8] 35.6 µM | [15] 10.5 µM
not listed: [2] | [5]
inactive: all other assays above

Cc1c([N+](=O)[O-])cc2c(c1[N+](=O)[O-])C(C)(C)CC2(C)C
active: [8] 3.06 µM | CD40, CD40 (gene 958) 0.807 µM
not listed: [3] | [5] | [19]
inactive: all other assays above
